# Screening results from PubChem.
# Compounds with a hit are over-represented: about 3.4% of the library has one in this group of screens.
# FBW7 act: FBW7 E3 ligase activators, primary screen, biochemical, AlphaScreen, human | F-box/WD repeat-containing protein 7 (Homo sapiens), Q969H0 | AlphaScreen FBW7–phospho-cyclin E peptide binding, activator screen | normalized activity (activation), % at 26.1 µM | hit rate 0.13% among 650,000; in the data active means normalized activity above about 1.9%;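 further: purified mutant Fbw7 with reduced substrate affinity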
# TEAD-YAP inh: TEAD-YAP interaction inhibition, primary screen, TEAD-YAP interaction inhibitor project, luminescence, HEK-TIYL cells | inhibition, % at 9.12 µM | hit rate 1.4% among 640,000 | TEAD-Gal4/YAP UAS-luciferase luminescence | AID 1259422, 2018; in the data active means inhibition above about 32%;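 further: 0% = median of test compound wells and 100% = reference inhibitor wells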
# MITF inh: MITF inhibitors, primary screen, biochemical, AlphaScreen, human; Microphthalmia-associated transcription factor (Homo sapiens), O75030; AlphaScreen MITF homodimerization, bead proximity signal; inhibition, % at 2.6 µM; hit rate 0.91% among 650,000; AID 1259374, 2018; in the data active means inhibition above about 50%;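 further: 0% = vehicle wells with protein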
# Target sequence (O75030 whole entry, looked up): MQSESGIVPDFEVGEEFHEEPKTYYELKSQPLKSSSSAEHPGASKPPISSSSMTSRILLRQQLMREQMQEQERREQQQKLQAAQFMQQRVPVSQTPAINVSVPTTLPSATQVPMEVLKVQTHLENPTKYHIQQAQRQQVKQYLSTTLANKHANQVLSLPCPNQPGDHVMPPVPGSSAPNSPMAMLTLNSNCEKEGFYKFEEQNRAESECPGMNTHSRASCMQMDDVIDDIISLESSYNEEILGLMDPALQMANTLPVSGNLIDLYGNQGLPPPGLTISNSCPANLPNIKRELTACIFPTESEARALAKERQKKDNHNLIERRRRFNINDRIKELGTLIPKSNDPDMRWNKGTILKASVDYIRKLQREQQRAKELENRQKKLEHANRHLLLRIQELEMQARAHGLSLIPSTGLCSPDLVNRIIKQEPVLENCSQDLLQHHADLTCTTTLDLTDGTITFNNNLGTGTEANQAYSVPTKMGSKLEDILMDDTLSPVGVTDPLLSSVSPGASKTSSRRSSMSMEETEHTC
# GPR151 ag: activators of human GPR151, primary screen, cell-based, PathHunter beta-arrestin, luminescence. G-protein coupled receptor 151 (Homo sapiens), Q8TDV0. hit rate 1% among 650,000. activation, % at 11.2 µM. AID 1508602, 2020. PathHunter beta-arrestin GPR151 cells; in the data active means activation above about 4.9%;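 further: 0% = median of compound wells and 100% = cells with positive control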
# MITF inh conf: MITF inhibitors, retest of hits, confirmation, biochemical, AlphaScreen, triplicate; shares compounds with MITF inh; AlphaScreen MITF homodimerization, biotin/His-MITF beads; inhibition, % at 2.6 µM; hit rate 16% among 4,700;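 active means inhibition above a cutoff derived from the DMSO control wells, cut at about 28% in these data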;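 further: 0% = MITF dimer wells with DMSO only; inhibitors lower the bead chemiluminescence by keeping MITF from dimerizing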
# AlphaScreen DR: AlphaScreen optical interference compounds, dose response, counter-screen, biochemical, HTS. shares compounds with MITF inh. AlphaScreen optical interference counterscreen, cell-free. IC50, µM. hit rate 6% among 480; call rule not given here
# AlphaScreen intf2: AlphaScreen optical interference compounds, counter-screen for MITF inhibitor project, biochemical, triplicate. shares compounds with MITF inh. LysRS AlphaScreen counterscreen, signal interference. inhibition, % at 2.6 µM. hit rate 7.6% among 4,700. AID 1259376, 2018;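 active means inhibition above a cutoff derived from the DMSO control wells, cut at about 30% in these data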
# An asterisk follows results filed as active; i = inactive; · = no result shown; ! = not active in a repeat.
SMILES,FBW7 act,TEAD-YAP inh,MITF inh,GPR151 ag,MITF inh conf,AlphaScreen intf2,others
N#CC1=C(N)Oc2c(ccc3cccnc23)C1c1ccccc1Cl (centres undefined),-1.0,17.2,2.7,-2.1,·,·,
O=[N+]([O-])c1cccc(OCCCN2CCN(Cc3ccccc3)CC2)c1,-0.2,2.4,76.2*,-1.6,2.9,-0.1,
O=C(N/N=C/C=C/c1ccco1)c1ccncc1,-0.5,5.0,67.5*,-0.3,75.6*,-2.6,AlphaScreen DR=>6.48
CCOC(=O)c1c(NC(=O)CN2CCN(C)CC2)sc2c1CC(C)(C)NC2(C)C,-0.3,5.9,53.4*,0.9,-1.6,0.9,
O=S(=O)(C1CC1)N1CCN(c2ccc(-c3ccccn3)nn2)CC1,-1.6,59.0*,121.5*,-8.8,108.1*,100.4*,
OCCN1CCN(C2CCN(Cc3ccccc3F)CC2)CC1,0.5,0.2,82.4*,0.2,2.8,6.1,
O=C(NCCN1CCOCC1)c1ccc2nc(N3CCOCC3)sc2c1,-0.1,-44.4,0.8,-1.4,·,·,
OC1CCC(Nc2nccn3c(-c4ccccc4Oc4ccccc4)cnc23)CC1 (centres undefined),0.8,-0.6,17.6,-0.1,·,·,
CC1(C)C(=O)NCCN1C(=O)C1CCN(S(=O)(=O)c2ccc(F)cc2)CC1,0.2,-0.2,68.5*,-0.8,-7.7,-5.1,
Cc1cc(OCCN2CCOCC2)ccc1C(C)C,0.2,-39.4,59.5*,-1.9,1.7,3.0,
Cc1sc(NC(=O)COc2ccccc2)c(C(N)=O)c1C,0.2,-73.9,24.5,1.3,·,·,
Cn1ccc2cc(-c3cncc(-c4cccc(C(=O)NCCO)c4)n3)ccc21,0.7,1.7,13.3,-0.5,·,·,
CCC(C)(C)n1nnnc1CN(Cc1ccccc1)Cc1cccs1,0.0,0.8,75.6*,-1.2,6.2,7.8,
Clc1cccc(Cl)c1OCCCCn1ccnc1,-0.1,-0.2,52.2*,0.6,4.5,4.9,
CCc1ccc(CN2CCC(C(=O)N3CCCC3)CC2)cc1,0.5,-1.0,58.4*,-0.7,14.1,19.1,
O=C1CCCN1CCCNc1nc(NCCCN2CCCC2=O)c2ncn(C3CCCCC3)c2n1,0.0,-0.4,12.7,-1.3,·,·,
COc1cc(OC)cc(C(=O)N2CCN(Cc3cccc(Cl)c3)CC2)c1,-0.4,-4.5,52.1*,0.3,11.9,19.6,
CCNc1c(NS(=O)(=O)CC)c(=O)oc2ccccc12,0.0,-5.6,-3.0,1.0,·,·,
COc1ccc(CN2CCN(Cc3cccc4ccccc34)CC2)cc1Br,0.3,-7.8,71.9*,-0.9,0.5,-2.1,
COc1ccc(CNC(=O)C(C)n2c3ccccc3c3nc(=O)cc(C)n32)cc1 (centres undefined),-0.2,2.0,-1.2,0.3,·,·,
CCOC(=O)c1ccc(-n2c(C)cc(/C=C3\NC(=O)NC3=O)c2C)cc1,-0.3,8.6,5.8,-1.2,·,·,
O=C(CN1CCCC1)Nc1c2c(nc3ccccc13)N(c1ccccc1)CC2,0.3,3.7,71.8*,0.2,4.5,8.0,
N#C/C(=C\c1ccc(-c2nc3ccccc3s2)o1)C(N)=O,0.0,-39.8,9.0,-1.7,·,·,
O=C(CSc1nc2ncccc2[nH]1)Nc1ccc(Cl)c(F)c1,0.2,1.7,-2.4,-0.2,·,·,
CC(C)NC(=O)[C@H]1C[C@@H](c2ccc(F)cc2)NS(=O)(=O)N1C,0.0,2.1,-2.1,0.6,·,·,
FC(F)(F)c1ccccc1CN1CCN(Cc2ccncc2)CC1,0.2,3.8,71.1*,0.7,-0.7,-3.8,
